# Activity calls are given as the source filed them.
# Experiments:
# [1] = binders of probe aFSTL3 on microarray, primary screen, stem cell growth factor project, biochemical, small-molecule microarray, fluorescence 635/667 (AID 1064); conditions: higher = more signal;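 further: measures binding of the biotinylated anti-FSTL3 antibody to printed compounds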
# [2] = binders from COS7 lysate, DM2A8 probe, primary screen, torsin A project, cell lysate, small-molecule microarray, fluorescence 635/667 (AID 1065); conditions: higher = more signal, COS7 lysate expressing mutant human TOR1A
# [3] = binders of probe aFGF2 on microarray, primary screen, stem cell growth factor project, biochemical, small-molecule microarray, fluorescence 635/667 (AID 1067); conditions: higher = more signal;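 further: measures binding of biotinylated aFGF2 protein to printed compounds on slides; z-score merges feature fluorescence and signal-to-noise across triplicate slides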
# [4] = binders of probe aFGF10 on microarray, primary screen, stem cell growth factor project, biochemical, small-molecule microarray, fluorescence 635/667 (AID 1071); conditions: higher = more signal;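 further: score merges 667 nm spot intensity and signal to noise from triplicate slides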
# [5] = biological target: Neurogenic locus notch homolog protein 2 (Homo sapiens) (UniProt Q04721); assay: Notch2 binders on small-molecule microarrays, primary screen, biochemical, small-molecule microarray, 635 nm fluorescence, stem cell growth factors (AID 1073); conditions: Notch2 binding, higher = more signal
# Sequence of Neurogenic locus notch homolog protein 2 (Homo sapiens) (Q04721 whole entry, looked up, canonical isoform): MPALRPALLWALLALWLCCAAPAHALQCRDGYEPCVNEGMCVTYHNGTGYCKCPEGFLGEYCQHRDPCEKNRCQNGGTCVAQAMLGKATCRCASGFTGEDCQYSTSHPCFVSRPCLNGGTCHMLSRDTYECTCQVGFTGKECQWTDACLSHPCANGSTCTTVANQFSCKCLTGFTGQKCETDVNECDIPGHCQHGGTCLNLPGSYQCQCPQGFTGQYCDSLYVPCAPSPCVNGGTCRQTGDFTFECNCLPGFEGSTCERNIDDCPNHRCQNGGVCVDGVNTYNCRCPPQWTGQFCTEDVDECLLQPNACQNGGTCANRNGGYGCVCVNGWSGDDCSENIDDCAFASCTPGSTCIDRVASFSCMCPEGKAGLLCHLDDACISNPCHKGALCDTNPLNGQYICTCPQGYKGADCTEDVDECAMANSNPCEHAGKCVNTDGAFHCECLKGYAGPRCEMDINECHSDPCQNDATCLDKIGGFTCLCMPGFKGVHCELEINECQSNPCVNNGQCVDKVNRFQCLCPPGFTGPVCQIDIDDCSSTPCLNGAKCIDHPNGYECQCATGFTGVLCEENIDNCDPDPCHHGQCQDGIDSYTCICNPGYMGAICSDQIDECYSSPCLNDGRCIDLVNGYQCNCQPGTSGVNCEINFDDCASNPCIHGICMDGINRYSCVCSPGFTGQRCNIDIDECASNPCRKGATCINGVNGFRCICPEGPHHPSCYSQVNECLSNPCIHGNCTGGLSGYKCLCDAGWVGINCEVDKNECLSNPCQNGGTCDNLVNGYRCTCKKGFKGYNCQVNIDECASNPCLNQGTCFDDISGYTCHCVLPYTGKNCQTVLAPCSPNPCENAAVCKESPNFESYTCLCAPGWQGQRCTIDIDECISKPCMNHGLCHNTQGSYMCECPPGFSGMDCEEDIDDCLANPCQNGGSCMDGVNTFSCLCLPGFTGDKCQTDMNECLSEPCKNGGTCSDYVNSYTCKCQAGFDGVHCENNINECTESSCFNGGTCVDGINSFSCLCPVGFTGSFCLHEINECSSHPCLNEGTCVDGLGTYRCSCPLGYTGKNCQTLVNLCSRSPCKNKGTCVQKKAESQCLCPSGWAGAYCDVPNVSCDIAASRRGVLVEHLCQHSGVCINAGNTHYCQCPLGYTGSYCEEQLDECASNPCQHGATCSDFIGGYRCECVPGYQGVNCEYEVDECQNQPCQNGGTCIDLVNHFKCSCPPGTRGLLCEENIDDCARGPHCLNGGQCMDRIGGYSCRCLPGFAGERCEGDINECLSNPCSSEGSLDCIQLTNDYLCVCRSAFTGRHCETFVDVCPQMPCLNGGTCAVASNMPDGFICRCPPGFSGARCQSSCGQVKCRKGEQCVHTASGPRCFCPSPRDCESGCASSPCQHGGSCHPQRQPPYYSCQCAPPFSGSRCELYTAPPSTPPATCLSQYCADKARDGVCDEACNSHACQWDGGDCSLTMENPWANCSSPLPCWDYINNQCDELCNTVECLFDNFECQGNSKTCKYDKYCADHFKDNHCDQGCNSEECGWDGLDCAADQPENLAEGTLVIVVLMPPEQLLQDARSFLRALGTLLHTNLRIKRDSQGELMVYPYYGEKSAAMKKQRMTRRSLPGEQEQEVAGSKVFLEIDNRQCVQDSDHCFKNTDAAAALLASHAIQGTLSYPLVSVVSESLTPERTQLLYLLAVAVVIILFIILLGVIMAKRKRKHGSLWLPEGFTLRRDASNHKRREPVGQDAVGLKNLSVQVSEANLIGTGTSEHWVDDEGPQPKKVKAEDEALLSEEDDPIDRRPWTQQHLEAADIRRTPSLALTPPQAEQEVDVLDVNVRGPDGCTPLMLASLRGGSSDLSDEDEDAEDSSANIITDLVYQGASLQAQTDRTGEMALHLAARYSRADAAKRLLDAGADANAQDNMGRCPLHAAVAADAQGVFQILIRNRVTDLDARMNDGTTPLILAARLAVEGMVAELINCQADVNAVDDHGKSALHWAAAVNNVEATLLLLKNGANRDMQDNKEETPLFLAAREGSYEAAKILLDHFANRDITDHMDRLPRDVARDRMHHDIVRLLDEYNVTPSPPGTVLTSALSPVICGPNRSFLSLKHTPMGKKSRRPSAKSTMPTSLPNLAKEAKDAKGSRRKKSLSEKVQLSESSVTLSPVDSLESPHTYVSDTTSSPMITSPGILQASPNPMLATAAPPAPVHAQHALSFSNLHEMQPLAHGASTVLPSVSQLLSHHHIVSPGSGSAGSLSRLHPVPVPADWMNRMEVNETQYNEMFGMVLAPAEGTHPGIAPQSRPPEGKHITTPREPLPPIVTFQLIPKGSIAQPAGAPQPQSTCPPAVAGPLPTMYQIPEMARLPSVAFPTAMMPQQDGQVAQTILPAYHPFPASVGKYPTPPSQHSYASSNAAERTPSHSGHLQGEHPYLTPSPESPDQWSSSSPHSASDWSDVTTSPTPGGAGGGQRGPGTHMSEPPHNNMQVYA
# [6] = biological target: Pro-neuregulin-1, membrane-bound isoform (Homo sapiens) (UniProt Q02297); assay: NRG1 binders on small-molecule microarrays, primary screen, psychiatric disease protein project, biochemical, small-molecule microarray, fluorescence 635/667 (AID 1075); conditions: NRG1 binding, 635 nm fluorescence, higher = more signal;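 further: score combines 667 nm spot fluorescence with signal to noise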
# Sequence of Pro-neuregulin-1, membrane-bound isoform (Homo sapiens) (Q02297 whole entry, looked up, the tested form may be a part, canonical isoform): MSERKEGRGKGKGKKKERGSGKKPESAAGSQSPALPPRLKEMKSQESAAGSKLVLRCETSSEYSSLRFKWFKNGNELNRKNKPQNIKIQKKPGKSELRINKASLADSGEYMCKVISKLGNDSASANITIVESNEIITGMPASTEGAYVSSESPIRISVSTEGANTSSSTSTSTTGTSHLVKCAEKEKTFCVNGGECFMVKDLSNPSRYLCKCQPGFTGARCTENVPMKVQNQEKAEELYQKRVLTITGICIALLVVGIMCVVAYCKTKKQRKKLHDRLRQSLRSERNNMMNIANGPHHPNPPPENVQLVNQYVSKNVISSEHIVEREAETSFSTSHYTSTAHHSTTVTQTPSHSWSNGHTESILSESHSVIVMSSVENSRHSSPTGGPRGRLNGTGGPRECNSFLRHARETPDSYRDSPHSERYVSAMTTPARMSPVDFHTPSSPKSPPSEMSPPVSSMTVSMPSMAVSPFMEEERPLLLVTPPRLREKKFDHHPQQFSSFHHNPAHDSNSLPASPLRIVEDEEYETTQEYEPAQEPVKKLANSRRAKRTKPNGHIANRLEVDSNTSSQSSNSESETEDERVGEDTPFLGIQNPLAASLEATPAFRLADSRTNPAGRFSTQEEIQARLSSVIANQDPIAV
# [7] = test system: Neuregulin-1 EGF-like domain; assay: binders of neuregulin-1 EGF-like domain, primary screen, biochemical, small-molecule microarray, 635 nm fluorescence (AID 1081); conditions: small-molecule microarray binding, higher = more signal;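 further: binding of the protein to compounds printed on small-molecule microarray slides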
# [8] = FRG1 promoter luciferase signal modulators, primary screen, FRG1 inhibition for FSHD, cell-based, C2C12 myotubes, firefly/Renilla luciferase, luminescence (AID 1084); conditions: higher = more signal, called active from +8 up or from −8 down
# [9] = binders of probe aFST on microarray, primary screen, stem cell growth factor project, biochemical, small-molecule microarray, fluorescence 635/667 (AID 1086); conditions: higher = more signal;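 further: score merges 667 nm fluorescence with signal-to-noise of each printed compound spot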
# [10] = binders of probe aHhip on microarray, primary screen, stem cell growth factor project, biochemical, small-molecule microarray, fluorescence 635/667 (AID 1087); conditions: higher = more signal;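 further: score merges spot fluorescence at 667nm with spot signal to noise ratio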
Structure (SMILES),composite z-score [1],composite z-score [2],composite z-score [3],composite z-score [4],composite z-score [5],composite z-score [6],composite z-score [7],z-score [8],composite z-score [9],composite z-score [10]
COC(=O)[C@@]1(Cc2ccccc2)[C@@H]2[C@@H](CC(=O)[C@H]2CC(=O)C(=O)N(C)C)CN1C(=O)c1ccccc1,0.186,-1,-0.169,0.281,1.19,1.89,1.21,1.1 (inactive),0.319,-0.0994
COc1cc(OC)c(C(O)C2C=CC3C(=O)N(c4ccccc4)C(=O)C3N2Nc2ccccc2F)cc1Br (stereo not given),0.0776,0.948,0.0619,0.61,1.44,1.74,1.25,0.0172 (inactive),1.53,-0.0088
COC(=O)[C@@]1(Cc2ccc(OC)cc2)[C@@H]2[C@@H](CC(=O)[C@H]2CC(=O)C(=O)N2CCCC2)CN1C(=O)c1ccccc1,2.42,0.296,0.926,0.884,1.69,1.94,1.24,1.31 (inactive),2.67,2.65
C=CC[C@]1(C(=O)OC)N=C(c2ccc(OCCCO)cc2)O[C@H]1c1ccccc1N=[N+]=[N-],0.638,0.402,0.288,1.13,1.42,1.5,1.4,3.21 (inactive),1.03,0.33
C=CCC(OC(C)=O)[C@@H]1[C@@H](N(Cc2ccc(-c3ccccc3)cc2)C(=O)c2cccc3ccccc23)c2cc(OCCCO)ccc2N1C(=O)c1ccc2ccccc2c1 (stereo not given in full),-0.254,-0.0509,-0.0973,0.246,0.045,-0.179,-0.172,-0.891 (inactive),0.277,-0.0672
CCCC[C@@H](O)C1=C(COC)Cn2c(=O)n(-c3ccccc3)c(=O)n2[C@H]1CO,-0.306,-0.191,-0.226,0.13,-0.167,-0.43,-0.336,-1.12 (inactive),-0.292,-0.236
CCCCC(O)C1C=CC2C(=O)N(C)C(=O)C2N1Nc1ccccc1 (stereo not given),0.645,0.0873,-0.0778,0.435,0.762,1.76,1.25,1.63 (inactive),0.632,0.128
C=C(COC)/C(=C/C[C@@H](OC(C)=O)c1ccccc1OCCO)c1cc(C(=O)OC)ccc1OC,0.0503,0.377,-0.116,0.785,-0.216,1.48,1.09,-0.657 (inactive),0.0581,-0.374
CCCCN1CC=CC23O[C@@H]4/C=C\CCC(C)OC(=O)C4[C@H]2C(=O)N(C(C)CO)[C@@H]3C1=O (stereo not given in full),-0.126,-0.248,-0.164,-0.0863,-0.831,-1,0.331,-0.3 (inactive),-0.536,0.0373
CC(C)C[C@@H]1NC(=O)C([C@@H](C)OCc2ccccc2)NC(=O)[C@@]23C(=O)N[C@@H](Cc4ccccc4)C2[C@H](C)[C@@]2(C)O[C@H]2C3/C=C/CC/C=C/CNC1=O (stereo not given in full),-0.38,0.924,-0.0841,0.379,0.319,1.11,0.979,1.49 (inactive),0.0793,-0.353
COCCOC(=O)N1C(=O)[C@@]2(c3cc(C#CC4(O)CCCCCC4)ccc31)[C@H](c1ccc(OCCO)cc1)N1[C@H](c3ccccc3)[C@H](c3ccccc3)OC(=O)[C@H]1[C@@H]2C(=O)N1CCCCCCC1,1.81,0.437,0.466,0.276,1.25,1.77,1.29,0.222 (inactive),2.41,2.99
CCCCNC(=O)c1ccc(C#C[Si](C)(C)C)c(OC(C)=O)c1,-0.175,0.293,-0.0718,0.112,0.277,-0.166,0.103,1.87 (inactive),-0.0501,-0.0726
CN(C)CCCC[C@@H]1NC(=O)[C@H]2C[C@@H](C(=O)NCc3ccc(F)cc3)[C@@H](c3ccc(O)cc3)N2C1=O,0.0653,0.412,-0.0904,0.268,0.201,0.865,1.25,1.07 (inactive),-0.0224,0.028
CC(=O)c1ccc(C(O)C2C=CC3C(=O)N(C)C(=O)C3N2NC(=O)OC(C)(C)C)cc1 (stereo not given),0.301,0.169,0.152,1.13,1.61,2.11,1.35,0.929 (inactive),0.948,-0.154
[N-]=[N+]=Nc1ccccc1[C@@H]1OC(c2ccc(OCCCO)cc2)=N[C@]1(Cc1ccccc1)C(N)=O,0.379,-0.334,-0.0543,0.505,0.824,1.17,0.884,0.377 (inactive),0.277,-0.0994
COCC(=C=CC[C@@H](O)c1ccc(OCCO)cc1)C[C@@H](O)COCc1ccccc1,0.158,-0.187,-0.015,0.734,0.726,1.11,1.07,-1.1 (inactive),0.543,0.111
COCCOC(=O)N1C(=O)[C@@]2(c3cc(C#CC4=CCCCC4)ccc31)[C@H](C(=O)N1CCN(c3ncccn3)CC1)[C@H]1C(=O)O[C@H](c3ccccc3)[C@H](c3ccccc3)N1[C@@H]2c1ccccc1OCCO,-0.285,0.943,0.0346,0.616,0.793,0.591,1.15,1.45 (inactive),0.636,-0.0237

Structure (SMILES),composite z-score [1],composite z-score [2],composite z-score [3],composite z-score [4],composite z-score [5],composite z-score [6],composite z-score [7],z-score [8],composite z-score [9],composite z-score [10]
O=C1c2ccccc2[C@](Cc2ccccc2I)(C(=O)O)[C@H](c2ccc(CO)cc2)N1Cc1ccccc1,0.877,0.996,-0.101,0.0611,0.19,1.51,1.23,-1.1 (inactive),-0.0119,-0.226
COc1ccc(CCNC(=O)[C@@]2(Sc3ccc(C)cc3)CC(=O)N(C(C)C)[C@@H]2c2ccc(CO)cc2)cc1,1.09,0.53,-0.129,-0.0606,-1.35,0.871,0.401,-0.921 (inactive),-0.686,0.021
COC(=O)c1c(CC[C@@H](CO)NC(=O)N[C@@H](Cc2ccccc2)Cn2cc(-c3cncn3C)nn2)oc(C(C)=O)c1C(=O)OC,-0.42,0.259,-0.129,0.716,-0.451,1.67,1.29,0.691 (inactive),0.0625,-0.0401
CCCC[C@@H]1C[C@H]1[C@@H](NC(=O)Cc1ccccc1)c1ccc(Cl)cc1,0.409,0.469,0.428,0.671,1.63,1.72,1.19,-2.4 (inactive),1.46,-0.193
COc1ccc(C#Cc2ccc3c(c2)[C@]2(C(=O)N3)[C@H](C(=O)Nc3nc4ccccc4s3)[C@H]3C(=O)O[C@H](c4ccccc4)[C@H](c4ccccc4)N3[C@@H]2c2ccc(OCCO)cc2)cc1,-0.113,1.45,0.0015,0.977,1.5,1.31,1.08,4.94 (inactive),0.349,-0.216
CC(C)N1CC=CC23O[C@@H]4C=CCCOC(=O)C4[C@H]2C(=O)N(CCCCCO)[C@@H]3C1=O (stereo not given in full),-0.0451,-1.06,-0.103,0.279,-0.905,1.93,1.21,-0.928 (inactive),-0.352,-0.353
CO[C@H]1O[C@H](CO)[C@@H](OC(=O)Nc2ccccc2)[C@@H]2OC(=O)[C@H](Cc3ccccc3)C/C=C/C[C@@H](Cc3ccccc3)C(=O)O[C@@H]12,0.146,0.779,0.0732,0.775,1.48,1.14,1.04,-1.64 (inactive),0.654,-0.0296
COC(=O)[C@@H]1N=C(c2ccc(OCCCO)cc2)O[C@@H]1c1ccccc1CN=[N+]=[N-],0.879,-0.744,0.0062,-0.784,-0.549,1.21,0.945,1.81 (inactive),0.646,0.291
CCCC=C(CCC)[C@@H](NS(=O)(=O)c1ccc(Cl)cc1)c1ccccc1,0.329,-0.558,0.106,-0.243,0.191,-0.223,-0.358,0.909 (inactive),-0.0037,0.0251
CC1(C)OC[C@@]23C=C(Br)[C@@H](C[C@H]12)[C@@]1(CO1)C3=O,-0.401,0.374,-0.105,0.403,0.517,0.146,0.149,-0.468 (inactive),0.0965,-0.0423
COc1ccc(NC(=O)O[C@H]2[C@H](OC(=O)Nc3ccc4c(c3)OCO4)[C@H](OC(=O)Nc3ccc4c(c3)OCO4)[C@@H](OC)O[C@@H]2CO)cc1,0.198,0.347,0.0519,0.739,0.302,0.978,0.905,3.53 (inactive),0.327,0.142
CC(C)C[C@@H]1NC(=O)[C@@H]2C[C@H](C(=O)O)[C@H](c3ccc(O)cc3)N2C1=O,-0.451,1.9,-0.121,0.338,0.529,0.833,1.23,-0.93 (inactive),0.186,0.0373
CCCCCCc1nc(-c2ccc(OC)nc2)cc2c1[Si](C(C)C)(C(C)C)OC2,-0.0192,0.456,-0.15,-0.0125,-0.383,-0.151,-0.769,0.366 (inactive),-0.193,0.0306
NC(=O)[C@@]1(CCS(=O)(=O)c2ccccc2)COC(c2ccc(OCCCO)cc2)=N1,0.615,0.0735,0.0777,0.0833,0.963,1.78,0.832,-0.429 (inactive),0.194,-0.112
COCCOC(=O)N1C(=O)[C@@]2(c3cc(C#Cc4ccc(OC)cc4)ccc31)[C@H](C(=O)N1CCCCCCC1)[C@H]1C(=O)O[C@H](c3ccccc3)[C@H](c3ccccc3)N1[C@@H]2c1ccccc1OCCO,3.15,0.486,0.685,0.265,1.13,1.29,1.12,-0.575 (inactive),3.04,2.21
COC(=O)c1ccc([C@H](NC(=O)c2ccccc2)[C@]2(C)C[C@H]2C2CCCCC2)cc1,0.735,-0.678,0.056,0.172,1.22,1.18,0.678,-1 (inactive),0.86,0.245

# From PubChem BioAssay
